This passage reports growth results from PubChem BioAssay (NCI).

Compounds without any hit were thinned out: in the full panel of roughly 83,000, 20% have a hit.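 A percent growth of 40 corresponds to 60% growth inhibition; 0 means no net growth; -100 means all cells died. Active threshold: below 10.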 Values without a mark were called inactive. Calls of active or inactive are those of the source.

Holding throughout (experiment): NCI-60 one-dose screen, 48 h (100 = growth as untreated, 0 = no growth, -100 = all killed)
One assay concerns HCT-15 colon. The settings on record: 10 µM unless noted.
The next assay has as its system HT29 colon. The settings on record: 10 µM unless noted.
Another assay has as its system SNB-75 CNS. The settings on record: 10 µM unless noted.
The test system of another assay is SNB-19 CNS. The settings on record: 10 µM unless noted.
For the next assay, the system named is U251 CNS. The settings on record: 10 µM unless noted.
The next assay has as its system PC-3 prostate. The settings on record: 10 µM unless noted.
The test system of a further assay is SK-MEL-5 melanoma. The settings on record: 10 µM unless noted.
The next assay relates to UACC-62 melanoma. The settings on record: 10 µM unless noted.
A further assay relates to LOX IMVI melanoma. The settings on record: 10 µM unless noted.
Another assay relates to SK-MEL-28 melanoma. The settings on record: 10 µM unless noted.
A further assay concerns SK-MEL-2 melanoma. The settings on record: 10 µM.
Another assay concerns EKVX NSCLC. The settings on record: 10 µM unless noted.
The subject of another assay is SN12C renal. The settings on record: 10 µM unless noted.
The subject of a further assay is UO-31 renal. The settings on record: 10 µM unless noted.
The next assay relates to TK-10 renal. The settings on record: 10 µM unless noted.
A further assay concerns ACHN renal. The settings on record: 10 µM unless noted.
The next assay deals with CAKI-1 renal. The settings on record: 10 µM unless noted.
The next assay relates to CCRF-CEM leukemia. The settings on record: 10 µM unless noted.
A further assay concerns MOLT-4 leukemia. The settings on record: 10 µM unless noted.
Another assay concerns A498 renal. The settings on record: 10 µM unless noted.

As to `NC1=Nc2ccccc2N(O)N1`, the growth in the assay with HCT-15 colon was 105%; in the assay on HT29 colon, 90.6%; in the assay on SNB-75 CNS, 78.5%; in the assay with SNB-19 CNS, 108%; in the assay on U251 CNS, 98.6%; in the assay on PC-3 prostate, 95.1%. Moreover, the growth is 105% in the assay with SK-MEL-5 melanoma; 102% in the assay with UACC-62 melanoma; 96.8% in the assay with LOX IMVI melanoma; 100% in the assay with SK-MEL-28 melanoma; 89.2% in the assay with SK-MEL-2 melanoma; 95.4% with EKVX NSCLC. Also, the growth with SN12C renal is 99.1%; with UO-31 renal, 88.4%; in the assay on TK-10 renal, 94.7%; in the assay with ACHN renal it was 100%; in the assay on CAKI-1 renal, 91.8%; with CCRF-CEM leukemia, 105%. Further, the growth in the assay with MOLT-4 leukemia was 99.4%.
For the compound `COc1cnc2c(c1)C(=O)c1c-2n(CCCN2CCC(O)CC2)c(=O)c2cc(Cl)ccc12`, the growth is -71.5% (active) in the assay with HCT-15 colon; -54.6% (active) in the assay on HT29 colon; 49.1% in the assay with SNB-75 CNS; 34.2% with SNB-19 CNS; -76.7% (active) in the assay on U251 CNS; 41.9% in the assay on PC-3 prostate. In addition, the growth in the assay on SK-MEL-5 melanoma is 50.7%; in the assay on UACC-62 melanoma, 24.5%; with LOX IMVI melanoma, -86.3% (active); in the assay on SK-MEL-28 melanoma it was 102%; in the assay on SK-MEL-2 melanoma it was 107%; in the assay with EKVX NSCLC, 67.7%. In addition, the growth was 30.5% in the assay on SN12C renal; 15% in the assay on UO-31 renal; 82.8% in the assay on TK-10 renal; 8.76% (active) in the assay on ACHN renal; 20.1% in the assay with CAKI-1 renal; -3% (active) with A498 renal. Moreover, the growth is 0.479% (active) in the assay with CCRF-CEM leukemia and -7.04% (active) in the assay with MOLT-4 leukemia.
Consider `Cc1ccsc1C(NC(=O)c1ccccc1)c1cc(Cl)c2cccnc2c1O` (stereo not drawn), for which the growth in the assay with HCT-15 colon is 13.4%; in the assay with HT29 colon it was 29.2%; in the assay on SNB-75 CNS, 30%; with SNB-19 CNS it was 15.3%; in the assay on U251 CNS, 6.52% (active); in the assay on PC-3 prostate, 18.3%. For the same compound, the growth in the assay with SK-MEL-5 melanoma was 4.33% (active); in the assay with UACC-62 melanoma, -22.3% (active); in the assay on LOX IMVI melanoma it was 8.58% (active); with SK-MEL-28 melanoma, 45.4%; in the assay with SK-MEL-2 melanoma it was 12.6%; in the assay on EKVX NSCLC, 18.2%. The growth is 23.2% with SN12C renal; 2.22% (active) in the assay with UO-31 renal; 27.6% in the assay with TK-10 renal; 10.8% in the assay with ACHN renal; 15.7% with CAKI-1 renal; 9.96% (active) with CCRF-CEM leukemia. Besides, the growth with MOLT-4 leukemia is 14.6%.
Take `CCNCCNc1cc(-c2ccc(Cl)c(Cl)c2)c(C#N)c2nc3ccccc3n12`: the growth with HCT-15 colon is -84% (active); in the assay on HT29 colon, -87.3% (active); in the assay on SNB-75 CNS, -88.4% (active); with SNB-19 CNS, -74.2% (active); in the assay with U251 CNS, -95.5% (active); in the assay with PC-3 prostate it was -83% (active). Further, the growth is -93.5% (active) in the assay with SK-MEL-5 melanoma; -74.2% (active) with UACC-62 melanoma; -93.4% (active) in the assay with LOX IMVI melanoma; -81% (active) with SK-MEL-28 melanoma; -83.1% (active) in the assay with SK-MEL-2 melanoma; -80% (active) in the assay with EKVX NSCLC. Moreover, the growth with SN12C renal is -68.9% (active); in the assay on UO-31 renal, -84% (active); in the assay on TK-10 renal it was -84.3% (active); in the assay with ACHN renal it was -90.5% (active); in the assay on CAKI-1 renal it was -95.4% (active); in the assay on A498 renal it was -76.6% (active). Moreover, the growth in the assay on CCRF-CEM leukemia is -30.3% (active); in the assay on MOLT-4 leukemia, -43.4% (active).
For `Fc1ccc(NCc2cn(-c3ccccc3)nc2-c2ccc(OCc3ccccc3)cc2)cc1Cl`, the growth with HCT-15 colon is 92.2%; in the assay with HT29 colon it was 71.3%; in the assay with SNB-75 CNS, 77.7%; with SNB-19 CNS, 95.1%; in the assay with U251 CNS, 97.1%; in the assay on PC-3 prostate, 79.9%. Also, the growth is 101% in the assay on SK-MEL-5 melanoma; 90.7% in the assay with UACC-62 melanoma; 96.7% with LOX IMVI melanoma; 98.9% in the assay with SK-MEL-28 melanoma; 91.9% with SK-MEL-2 melanoma; 85.7% with EKVX NSCLC. Moreover, the growth was 91.6% in the assay with SN12C renal; 75% in the assay with UO-31 renal; 93.7% with TK-10 renal; 91% with ACHN renal; 82.9% in the assay with CAKI-1 renal; 119% in the assay with A498 renal. The values for the growth with CCRF-CEM leukemia and in the assay on MOLT-4 leukemia were 92% and 85.8%, respectively.
For `CCN(CC)Cc1cc(Nc2cc(C(F)(F)F)c(C#N)c3nc4ccccc4n23)ccc1O`, the growth in the assay with HCT-15 colon was 6.22% (active); with HT29 colon it was 5.33% (active); with SNB-75 CNS it was 13.5%; in the assay with SNB-19 CNS, 18.5%; with U251 CNS it was 8.94% (active); with PC-3 prostate, 6.16% (active). The growth with SK-MEL-5 melanoma was -36.4% (active); with UACC-62 melanoma, 9.53% (active); with LOX IMVI melanoma it was 12.2%; with SK-MEL-28 melanoma it was 29.6%; with SK-MEL-2 melanoma, 4.36% (active); in the assay on EKVX NSCLC, 15.8%. In addition, the growth in the assay on SN12C renal was 5.86% (active); in the assay on UO-31 renal, -17.4% (active); in the assay with TK-10 renal, 10.6%; with ACHN renal it was 4.68% (active); in the assay with CAKI-1 renal it was 6.96% (active); in the assay on A498 renal it was -14.2% (active). Besides, the growth is 5.56% (active) in the assay on CCRF-CEM leukemia and 4.11% (active) with MOLT-4 leukemia.
In the case of `CC(=O)Oc1ccccc1C(=O)N=C1[Se]CCN1C(=O)c1ccccc1OC(C)=O`, the growth in the assay on HCT-15 colon is -36.1% (active); with HT29 colon, 0.805% (active); in the assay on SNB-75 CNS it was -65.2% (active); with SNB-19 CNS, -48.8% (active); in the assay on U251 CNS, -63.6% (active); in the assay on PC-3 prostate it was -49.7% (active). Further, the growth in the assay with SK-MEL-5 melanoma is -57.6% (active); in the assay with UACC-62 melanoma, -57.8% (active); in the assay with LOX IMVI melanoma, -49% (active); in the assay with SK-MEL-28 melanoma, -27.9% (active); in the assay with SK-MEL-2 melanoma it was -18.4% (active); in the assay with EKVX NSCLC it was -39% (active). The growth with SN12C renal is -30% (active); in the assay with UO-31 renal, -91% (active); in the assay on TK-10 renal, -72.3% (active); in the assay on ACHN renal, -91.5% (active); in the assay on CAKI-1 renal, -97.7% (active); in the assay with A498 renal, -94% (active). The growth was 18.6% with CCRF-CEM leukemia and 6.05% (active) with MOLT-4 leukemia.
